Source: PubChem BioAssay (EPA / NIEHS)
Inconclusive results are not listed. The source made the active and inactive calls. How the source made its calls: active means hit-call score of the fitted dose curve at least 0.9, where 1 is the maximum; inconclusive means response in the unintended direction; inactive means score below 0.9.

The compounds below were run on sulfotransferase (SULT2A), SULT2A1 (gene 6822) (assay: CLD_SULT2A_24hr: CellzDirect (CLD) Gene Expression Assay for sulfotransferase (SULT2A) at 24 hours (AID 2283694);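 on AC50: potency for increased SULT2A1 mRNA level as induction over DMSO baseline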).
Method: CLD_24hr is a cell-based, multiplexed-readout assay that uses hepatocyte, a human liver primary cell, with measurements taken at 24 hours after chemical dosing in a 96-well plate.CLD_SULT2A_24hr is one of 16 assay component(s) measured or calculated from the CLD_24hr assay. It is designed to make measurements of mRNA induction, a form of inducible reporter, as detected with chemiluminescence signals by Quantitative Nuclease Protection Assay (qNPA) technology.Data from the assay component CLD_SULT2A_24hr was analyzed at the endpoint, CLD_SULT2A_24hr, in the positive analysis fitting direction relative to DMSO as the negative control and baseline of activity. Using a type of inducible reporter, gain-of-signal activity can be used to understand changes in the reporter gene as they relate to the gene SULT2A1. Furthermore, this assay endpoint can be referred to as a primary readout. To generalize the intended target to other relatable targets, this assay endpoint is annotated to the transferase intended target family, where subfamily is sulfotransferase.
Human hepatocyte cultures were treated daily for two consecutive days with fresh dosing solutions containing appropriate concentrations of the 320 ToxCast chemicals (chemical identities were blinded to CellzDirect and other ToxCast collaborators), vehicle control (0.2% DMSO), and positive control inducers as summarized in Table 1. Due to the large number of treatment groups and chemicals examined, the ToxCast chemicals were divided into two groups (spanning two independent cultures of hepatocytes from separate donor preparations (Hu778: ToxCast plates 1 and 2; Hu776: ToxCast plates 3 and 4). Each preparation of human hepatocyte cultures was treated with respective vehicle control, medium only control, set of six positive controls/reference chemicals for the five hepatic receptor pathways, and a subset of eight of the ToxCast chemicals (indoxacarb, pyrithiobac-sodium, norflurazon, cyhalofop-butyl, methomyl, thiram, acetochlor, and propiconazole). These replicate data, coupled with internal replicates designed within the blinded ToxCast chemical library, provided additional data to evaluate interindividual differences between hepatocyte preparations and their potential impact on chemical profiles.Cell morphology and integrity were evaluated using phase-contrast microscopy as an indicator of hepatocyte cell health (Tyson & Green, 1987). Cultures for each treatment group (i.e., media, vehicle [0.2% DMSO], positive control inducers [multiple concentrations], and the ToxCast chemicals [multiple concentrations]) were observed and cell morphology was assessed relative to vehicle control cultures at each harvest time point (0, 6, 24, or 48 h). […] Images were evaluated at the conclusion of the study to assess changes in cell integrity and account for the effects of chemical exposure on uncharacteristic changes in concentration-dependent gene expression profiles. The results from these determinations of apparent cytotoxicity were annotated (yes/no) alongside the corresponding qNPA data for reference.At the conclusion of each treatment period, hepatocyte cultures (96-well) were washed with 1 volume of HBSS, lysed by addition of 25 ul ArrayPlate lysis buffer (HTG, Tucson, AZ), and 70 ul/well of Denaturation Oil, denatured by incubation at 95C for 10 min, and frozen at approximately -70C until analysis by nuclease protection assay (qNPA) (Roberts et al., 2007). For qNPA analysis, cell lysates were thawed at 50C for approximately 30 min, qNPA probes were added, and samples were incubated at 95C for 10 min to begin the detection process by denaturing the target RNA, dissociating the duplexes and secondary structure hybridization. At the conclusion of the hybridization period, S1 nuclease reagent was added to each sample to digest all nonprotected nucleotides at 50C for 60-90 min. […]

| SMILES | outcome | AC50 |
| --- | --- | --- |
| CC(C)(C)C(O)/C(=C\c1ccc(Cl)cc1Cl)n1cncn1 (configuration not stated) | inactive | – |
| CC(C)N(C(=O)COc1nnc(C(F)(F)F)s1)c1ccc(F)cc1 | inactive | – |
| O=C(O)CCCOc1ccc(Cl)cc1Cl | inactive | – |
| COP(=O)(OC)OC=C(Cl)Cl | inactive | – |
| COP(=S)(OC)Oc1ccc([N+](=O)[O-])cc1 | inactive | – |
| ClC1C(Cl)C(Cl)C(Cl)C(Cl)C1Cl (configuration not stated) | inactive | – |
| CC(C)(C)C(O)C(Oc1ccc(Cl)cc1)n1cncn1 (configuration not stated) | inactive | – |
| O=C(O)C(F)(F)C(F)(F)C(F)(F)C(F)(F)C(F)(F)C(F)(F)C(F)(F)F | inactive | – |
| COC(=O)c1ccccc1S(=O)(=O)NC(=O)Nc1nc(C)nc(OC)n1 | inactive | – |
| O=S(=O)(O)C(F)(F)C(F)(F)C(F)(F)C(F)(F)C(F)(F)C(F)(F)C(F)(F)C(F)(F)F | inactive | – |
| COC(=O)c1ccccc1S(=O)(=O)NC(=O)N(C)c1nc(C)nc(OC)n1 | inactive | – |
| COc1cc(OC)nc(NC(=O)NS(=O)(=O)c2cc(NC=O)ccc2C(=O)N(C)C)n1 | inactive | – |
| COc1nn(CSP(=S)(OC)OC)c(=O)s1 | inactive | – |
| Clc1ccccc1-c1nnc(-c2ccccc2Cl)nn1 | – | 0.852 µM (active) |
| CCOC1Oc2ccc(OS(C)(=O)=O)cc2C1(C)C (configuration not stated) | inactive | – |
| O=C(NC(=O)c1c(F)cccc1F)Nc1ccc(OC(F)(F)C(F)OC(F)(F)F)c(Cl)c1 (configuration not stated) | inactive | – |

| SMILES | outcome | AC50 |
| --- | --- | --- |
| CC[C@H](C)[C@H]1O[C@]2(C=C[C@@H]1C)C[C@@H]1C[C@@H](C/C=C(\C)[C@@H](O[C@H]3C[C@H](OC)[C@@H](O[C@H]4C[C@H](OC)[C@@H](O)[C@H](C)O4)[C@H](C)O3)[C@@H](C)/C=C/C=C3\CO[C@@H]4[C@H](O)C(C)=C[C@@H](C(=O)O1)[C@]34O)O2 (tested in a mixture with another compound) | – | 12.3 µM (active) |
| Cc1cc(C)nc(NC(=O)NS(=O)(=O)c2ccccc2C(=O)OC2COC2)n1 | inactive | – |
| CCc1ccc(C(=O)NN(C(=O)c2cc(C)cc(C)c2)C(C)(C)C)cc1 | inactive | – |
| CC(C)OC(=O)Nc1cccc(Cl)c1 | inactive | – |
| C[C@H]1[C@H](c2ccc(Cl)cc2)SC(=O)N1C(=O)NC1CCCCC1 | inactive | – |
| CCOCN(C(=O)CCl)c1c(C)cccc1CC | inactive | – |
| CCC(C)Nc1c([N+](=O)[O-])cc(C(C)(C)C)cc1[N+](=O)[O-] (configuration not stated) | inactive | – |
| CCS(=O)(=O)c1cccnc1S(=O)(=O)NC(=O)Nc1nc(OC)cc(OC)n1 | inactive | – |
| CCCN(CCC)c1c([N+](=O)[O-])cc(C(F)(F)F)cc1[N+](=O)[O-] | inactive | – |
| CNC(=O)CSP(=S)(OC)OC | inactive | – |
| C#CCN1C(=O)COc2cc(F)c(N3C(=O)C4=C(CCCC4)C3=O)cc21 | inactive | – |
| Oc1cc(Cl)ccc1Oc1ccc(Cl)cc1Cl | inactive | – |
| CCC(C)(NC(=O)c1cc(Cl)c(C)c(Cl)c1)C(=O)CCl (configuration not stated) | inactive | – |
| N#CN | inactive | – |
| O=[N+]([O-])/N=C1\NCCN1Cc1ccc(Cl)nc1 | inactive | – |
| CNC(=O)/C=C(\C)OP(=O)(OC)OC | inactive | – |
